Hits are enriched below; roughly 3.1% of the tested compounds scored in any of these assays.
Nrf2 ARE act: activates Nrf2 signaling; Potency, µM (titrated, usually from 46.1 µM), for the others: top-dose activation, hits mostly activators; AID 624171; 0.31% of 410,000 active; AREc32 ARE-luciferase reporter (MCF7-derived line), luminescence, 24 h; further: potency means the concentration at half of the fitted maximal effect; % of control where 0% means no effect; nearly all actives have a fitted effect of over 65% in size
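Steps: seed AREc32_Fluc cells (1000/well, 5% FBS OPTI-MEM); incubate overnight at 37 deg C; add 23 nL compound; incubate 24 hr; add Steady-Glo; hold 30 min RT; read luminescence.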
BRCA1 expr act: BRCA1 expression activation. MCF7-BRCA1-FFLuc reporter, luminescence, 48 h; response scale: scaled: vehicle 0%, 10 µM genistein 100%. Potency, µM (titrated, usually from 46.1 µM), for the others: at the highest dose activation, hits mostly activators. 1.1% of 380,000 active. AID 624202; further: potency means the concentration at half of the fitted maximal effect; nearly all actives have a fitted effect of over 80% in size
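Reporter cells (MCF7, BRCA1 promoter-firefly luciferase) received library compounds across a concentration series for 48 h. End-point luminescence was measured and concentration-effect curves derived after normalization.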
IL2 activator: activates IL-2 in a cell-based reporter assay. IL-2 activation reporter assay, cell-based qHTS; stimulated with anti-CD3/CD4/CD28 beads; in transgenic mouse T cells. activation, % (series mostly up to about 46 µM). 0.065% of 360,000 active. AID 652025; in the data active means activation above about 50%; inconclusive means mostly about 30% to 49%; further: 0% is about no effect
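Unstimulated transgenic mouse T cells preincubated 60 min with compound, then stimulated with anti-CD3/anti-CD4-coated beads plus anti-CD28 for 18 h at 37 degrees C. IL-2 response read as EGFP and DsRed fluorescence by plate cytometry.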
ELG1 DNA repair: inhibitors of ELG1-dependent DNA repair in HEK293T cells. HEK293T ELG1-luciferase reporter, luminescence, 16 h; DNA damage induced by 5-fluorouridine. Potency, µM (titrated, usually from 46.1 µM), without a hit: at the highest dose activity change, negative = inhibition, hits mostly inhibitors. 2.3% of 330,000 active. AID 504467; further: potency means the concentration at half of the fitted maximal effect; on the % scale 0 is the no-effect control and ±100 the full control effect; nearly all actives have a fitted effect of over 55% in size
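Overnight (16 hr) co-exposure of 2,000 cells/well to 5-fluorouridine and compound at 37 °C preceded detection. Luciferase was quantified via ONE-Glo luminescence; loss of signal denotes inhibition.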
* = called active by the depositor; ? = inconclusive; nt = no result shown; ! = a repeat was not active. Unless noted, the call rests on the fitted dose curve; in most records, active means well fitted curve in the direction sought with a large enough effect; inconclusive means small, poorly fitted or top-dose-only effect, or another doubt; inactive means no such curve, though single readings can be large; an effect the other way counts as inactive or inconclusive.

SMILES	Nrf2 ARE act	BRCA1 expr act	IL2 activator	ELG1 DNA repair
O=S(=O)(/C=C/c1ccccc1)Oc1ccccc1	12.6µM*	-4.3%	-2.0	-5.4%
c1ccc2cc(OCCOCCOc3ccc4ccccc4c3)ccc2c1	0.4%	1.0%	1.1	-28.4%
CCOC(=O)N=Nc1c2ccccc2c2nc3no[nH]c3nc12	-2.9%	-102.1%	-0.8	1.46µM*
Cc1cccc(OC(C)C(=O)N2CCC(c3nc4ccccc4o3)CC2)c1C (stereo unspecified)	6.2%	nt	nt	nt
CCOC(=O)/C(C#N)=C\C=C1C=CN(C)C=C1	2.3%	3.98µM*	6.0	?
O=C1S/C(=C\c2cccs2)C(=O)N1c1ccc(O)cc1	7.2%	11.2µM*	1.8	?
O=C(Nc1ccccc1F)C(=Cc1sc(N2CCOCC2)nc1-c1ccccc1)C(=O)Nc1ccccc1F	0.3%	-56.5%	4.1	8.2µM*
COc1cc2oc(=O)cc(CN3CCCCC3)c2cc1Cl	-0.6%	13.6%	2.3	nt
CCCCCCCOc1ccc(CC(=O)NO)cc1	nt	-33.9%	nt	nt
COc1cccc(/C=C/C(=O)Oc2ccc(C(=O)c3ccc(F)cc3)cc2)c1	1.8%	10.3%	-0.7	14.6%
COc1cccc(OCCSc2nc(N)cc(N)n2)c1	-0.3%	75.2%	0.7	-4.6%
O=C(c1ccco1)N1CCN(c2ncnc3scc(-c4ccccc4)c23)CC1	0.2%	0.0%	-3.5	?
NS(=O)(=O)c1ccc(N/N=C/c2ccc(C(=O)O)cc2)c([N+](=O)[O-])c1	-0.4%	-1.3%	-1.4	-5.3%
COc1ccc(C(=O)Nc2cccc(-c3ccc(N4CCOCC4)nn3)c2)cc1OC	-0.3%	84.1%	-5.0	?
CCN(CC)S(=O)(=O)c1cc(NC(=O)c2cc(-c3ccccn3)nc3ccccc23)ccc1C	-0.2%	-34.5%	-0.3	8.2µM*
Clc1cccc(-c2nnc(SCc3nc4ccccc4[nH]3)n2Cc2ccco2)c1	2.7%	-27.6%	-2.5	0.0%
COc1ccc(NC(=O)CN(C)C(=O)CNC(=O)c2sc3ccccc3c2Cl)cc1	0.5%	7.94µM*	1.2	?
O=C(Cn1cnc2ccccc2c1=O)Nc1ccc2c(c1)OCCO2	2.8%	3.16µM*	-0.5	?
Cc1ccc2oc(=O)c(/C=C(\O)C(C)(C)C)nc2c1	?	-21.3%	-0.4	-6.3%
CCOC(=O)Cc1csc(-n2sc3ccccc3c2=O)n1	10.7%	21.2%	-0.3	?
CC(=O)c1ccc2oc3ccccc3c(=O)c2c1	4.5%	7.94µM*	0.5	?
Nc1nc(-c2ccccc2Cl)cs1	5.8%	10µM*	1.8	nt
Cn1nnnc1Sc1ncnc2scc(-c3ccc(Cl)cc3)c12	-2.0%	-70.0%	-0.7	16.4µM*
COc1cc(/C=N/NC(=O)c2ccc3nc[nH]c3c2)cc(OC)c1OC	-0.6%	-3.2%	-0.5	0.0%
Cn1c(=O)n(Cc2ccc(Cl)cc2)c(=O)c2c1nc1n2CCN1Cc1ccco1	19.0%	-41.4%	-0.8	25.9µM*
SMILES	Nrf2 ARE act	BRCA1 expr act	IL2 activator	ELG1 DNA repair
CCOCCCNC(=O)c1c(NC(=O)c2cc(=O)c3ccccc3o2)sc2c1CCC2	-0.1%	nt	nt	nt
COc1ccccc1C(=O)Nc1ccccc1C(=O)NCc1ccco1	12.5%	-14.2%	-3.1	-10.7%
COc1ccc(C(=O)Nc2ccccc2C(=O)NCc2ccco2)cc1OC	7.7%	-44.2%	-1.9	14.6µM*
CCC(CO)Nc1ccn2nc(-c3cc(OC)c(OC)c(OC)c3)cc2n1 (stereo unspecified)	14.4%	-24.0%	-0.3	nt
Cn1c(=O)[nH]c(=O)c2c1nc(CN1CCN(c3cccc(Cl)c3)CC1)n2CCCc1ccccc1	0.0%	-39.3%	-2.4	9.2µM*
CCCCn1c(SCc2nc3ccccc3s2)nc2cc(S(N)(=O)=O)ccc21	10.0%	-68.4%	-2.5	18.4µM*
Cc1cccc(/C(N)=N/OC(=O)C23CC4CC(CC(C4)C2)C3)c1	2.7%	10µM*	-0.1	?
COc1ccc2c(C)c(CCC(=O)NCc3ccc(C)cc3)c(=O)oc2c1	-1.2%	nt	nt	nt
Cc1ccc(NC(=O)N2CCOCC2)c(C)c1	-0.4%	1.5%	-3.4	7.4%
CC[n+]1c(/C=C2\Sc3ccccc3N2C)ccc2cccc(C)c21	-1.5%	-75.7%	159.9*	?
COC(=O)c1sc(C(C)(C)C)cc1CS(=O)(=O)c1ccccn1	-0.9%	-4.4%	2.2	16.4µM*
COc1ccc(NC(=O)Cn2c(=O)n(-c3ccc(OC)cc3)c(=O)c3sc4ccccc4c32)cc1	-0.1%	2.2%	nt	nt
S=C(NCc1cccnc1)Nc1cccc2ccccc12	-0.9%	-3.9%	-0.7	3.1%
CCCCCn1c(C(C)NC(=O)c2ccccc2)nc2ccccc21 (stereo unspecified)	-0.6%	11.0%	nt	nt
COc1cccc(CNC(=O)CN2C(=O)N(c3c(C)cccc3C)S(=O)(=O)c3ccccc32)c1OC	4.9%	-8.8%	nt	nt
O=C(NCCNS(=O)(=O)c1ccccc1Cl)c1cc(OCC(F)(F)F)ccc1OCC(F)(F)F	-0.1%	-11.4%	1.8	14.6µM*
Nc1nc(-c2cccc(F)c2)cs1	6.4%	11.2µM*	-0.5	7.9%
CC(C)(C)c1cc(NC(=O)c2cccnc2)no1	0.5%	7.08µM*	0.3	?
O=C(Nc1nnc(-c2ccncc2)s1)C1CCCO1 (stereo unspecified)	-0.2%	32.6%	0.9	?
CCC(=O)N1CCC(c2ccc(OC)cc2)=N1	3.5%	11.2µM*	-0.9	?
O=C(C1CCN(S(=O)(=O)c2cccc3cccnc23)CC1)N1CCN(c2ccc(Cl)cc2)CC1	0.7%	-14.5%	-1.1	18.4µM*
COc1ccc(/C=C2\SC(=S)N(C(C)C(=O)NC3C=CS(=O)(=O)C3)C2=O)cc1 (stereo unspecified)	?	-33.0%	-1.4	?
COc1ccc2sc(NCc3ccccc3)nc2c1	5.6%	2.82µM*	0.2	?
CCCC(=O)Nc1nc2ccc(C(=O)OCC)cc2s1	4.3%	63.5%	-0.9	?
Cc1cc(/C=C2\SC(=Nc3ccccc3)NC2=O)c(C)n1-c1ccc(S(N)(=O)=O)cc1	4.3%	-99.8%	7.0	11.2µM*
SMILES	Nrf2 ARE act	BRCA1 expr act	IL2 activator	ELG1 DNA repair
COc1ccc(CNc2nc(-c3ccccc3)nn2C(=O)c2cccs2)cc1	1.9%	43.5%	2.2	2.8%
COc1ccc(CCNC(=S)N2CCC(C(=O)c3ccc(F)cc3)CC2)cc1OC	5.9%	-40.4%	-0.7	9.2µM*
COc1ccc(C(=O)N/N=C/c2ccc3cccc(OCc4ccccc4)c3n2)cc1	-0.9%	-42.6%	-4.0	14.6µM*
COc1ccc2c(c1)Sc1ccccc1N2	3.2%	-43.9%	-5.9	?
CC1Cc2nc(SCC(=O)N3CCN(c4ccccc4)CC3)n(CCc3ccccc3)c(=O)c2S1 (stereo unspecified)	-1.0%	0.2%	-4.8	14.6µM*
COc1ccc(-c2n[nH]c(C)c2-c2ccc(Cl)cc2)c(O)c1	3.8%	-34.0%	-0.7	-0.2%
COc1ccc(-c2noc(CSc3nnc(-c4ccncc4)n3-c3ccc(C)cc3)n2)cc1OC	-0.5%	-4.1%	nt	nt
CCN(CC(=O)Nc1sc2c(c1C#N)CCC(C)C2)CC(=O)NC1CCS(=O)(=O)C1 (stereo unspecified)	6.4%	72.8%	-1.9	18.3µM*
CCOc1cc(N2CCOCC2)c(OCC)cc1NC(=O)c1cnccn1	3.7%	-17.9%	0.0	10.3µM*
Cc1ccc(-c2[nH]ncc2/C=C(\C#N)C(=O)NC2CCCCC2)cc1	-0.2%	-79.5%	0.9	9.2µM*

Screening results as filed in PubChem BioAssay.
